Most compounds without a hit are left out; they make up all but 4.1% or so of the library.
ssDAF-12 act – S. stercoralis DAF-12 activation, primary screen. activation, % at 6.8 µM. AID 652126. 370,000 compounds, 1% hits. HEK293 ssDAF-12/GRIP1 lit1-tk-luc reporter, luminescence; % of 3 µM dafachronic acid response;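 active = activation above the mean over all tested compounds plus 3 SD, cut at about 0.9% in these data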;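 note: 0% = DMSO-only wells and 100% = 3 µM delta7-dafachronic acid wells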
hgDAF12 agonist – hgDAF-12 agonism, primary luciferase screen; HEK293 GAL4-hgDAF12 UAS-luciferase reporter, agonist luminescence; normalized to butyrate control; activation, % at 6.8 µM; 370,000 compounds, 1.8% hits;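 active = activation above a cutoff set at the mean of all screened compounds plus 3 SD, cut at about 10% in these data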;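 note: 0% = DMSO wells and 100% = sodium butyrate wells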
hcDAF-12 act – activators of H. contortus DAF-12 nuclear receptor; HEK293 hcDAF-12 lit1-tk-luc reporter, luminescence; 0% DMSO, 100% Δ7-dafachronic acid; activation, % at 6.8 µM; 370,000 compounds, 1.4% hits; AID 652067;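 active = activation above the mean of all tested compounds plus 3 SD, cut at about 5.5% in these data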;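 note: 100% = response to 3 µM Δ7-dafachronic acid high control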
DAX1 inh-1 – inhibits human nuclear receptor DAX1; P51843; HEK293 Gal4-DAX1 luciferase reporter, luminescence; inhibition, % at 6.75 µM; 340,000 compounds, 0.99% hits;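 active = inhibition above the mean over all tested compounds plus 3 SD, cut at about 4.2% in these data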;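 note: 0% = DAX1-transfected cells with DMSO and 100% = empty-vector control cells with DMSO; inhibition shows as a rise in luminescence from relieved DAX1 repression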
Target sequence (P51843 207-470 limits assumed): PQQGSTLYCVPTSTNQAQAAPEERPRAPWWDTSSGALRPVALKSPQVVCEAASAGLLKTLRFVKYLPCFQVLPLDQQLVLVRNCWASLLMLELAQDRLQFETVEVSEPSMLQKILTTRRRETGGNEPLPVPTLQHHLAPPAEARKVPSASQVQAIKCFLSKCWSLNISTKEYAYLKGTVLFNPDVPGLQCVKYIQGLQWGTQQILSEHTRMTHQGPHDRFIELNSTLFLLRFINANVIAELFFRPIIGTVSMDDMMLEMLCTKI
DAX1 inh-2 – blocks DAX1 repression of SF-1 activated StAR promoter; HEK293T StAR-luciferase reporter, SF-1/DAX-1 repression relief; inhibition, % at 6.8 µM; 370,000 compounds, 1.1% hits; AID 652010;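 active = inhibition above the mean over all tested compounds plus 3 SD, cut at about 3.6% in these data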;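 note: 0% = DAX-1 cells with DMSO and 100% = cells lacking DAX-1 with DMSO; higher inhibition means more luminescence from relief of DAX-1 repression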
Active calls of the source: *; nt = no result given.

SMILES | ssDAF-12 act | hgDAF12 agonist | hcDAF-12 act | DAX1 inh-1 | DAX1 inh-2
COc1ccc(-c2cc(-c3cc(OC)ccc3O)[nH]n2)cc1 | -0.3 | 13.1* | 5.0 | 3.0 | 0.6
COc1cccc(-c2ccc3c(N)c(C(=O)NC4CC4)sc3n2)c1 | -0.6 | 10.5* | 1.3 | 4.7* | 1.0
Cc1ccc(/C=C/C(=O)c2ccc(C)cc2)cc1 | -0.8 | 3.0 | -1.4 | -1.0 | 0.1
COC(=O)NNC(=O)c1ccccc1OC | -0.6 | -1.1 | 6.2* | 1.2 | 1.1
CCC(NS(=O)(=O)c1ccc2c(c1)NC(=O)C(C)C(=O)N2)c1cccs1 (stereo unspecified) | -1.2 | 2.1 | -1.2 | -0.2 | 0.5
CC(C)[C@H](NC(=O)N1CC(=O)Nc2ccccc21)C(=O)N[C@H](Cc1c[nH]c2ccccc12)C(=O)O | 1.6* | 1.1 | 3.3 | 4.0 | 1.4
Cc1ccc(SCc2cn3cc(Cl)ccc3n2)cc1 | 0.0 | 4.3 | 0.7 | -1.9 | 0.3
CCc1ccc(C(=O)Nn2c(C)nc3ccccc3c2=O)cc1 | 1.0* | -1.8 | 2.8 | 2.4 | -0.3
CSc1ccc(CN2C(=O)NC3(CCCCC3)C2=O)cc1 | -1.1 | -2.3 | -1.9 | 6.8* | -0.3
Nc1nc2ccccc2cc1-c1cccs1 | -0.5 | 6.5 | 1.3 | 5.4* | 1.2
Cc1ccc(S(=O)(=O)N[C@H](C(=O)N2CCC(C(=O)N[C@@H](CC(=O)O)C(=O)O)CC2)C(C)C)cc1 | -1.0 | -0.5 | -0.3 | 8.8* | 0.6
CCOC(=O)c1[nH]c(=O)[nH]c1CSCCO | -1.0 | 0.3 | -0.5 | -0.4 | -0.2
CC(C)(C)c1ccc(-c2cc(C(=O)NNC(=O)Nc3ccccc3)c3ccccc3n2)cc1 | 0.6 | 11.2* | 3.9 | 2.7 | 3.9*
CCCCCCCc1ccc(-c2ccc(O)cc2)nc1 | -0.8 | 11.8* | 1.6 | -0.2 | 1.2
O=C(CSc1nnc(-c2cccs2)o1)c1ccc2c(c1)OCO2 | -1.5 | -0.5 | 0.3 | nt | -0.2
Cc1ccc2c(c1)NC(=O)C(CC(=O)NCCN(CC(C)C)CC(C)C)O2 (stereo unspecified) | 0.2 | -0.3 | -0.8 | 5.7* | 0.8
COc1ccc2c(=O)c(Oc3ccc(C(=O)O)cc3)c(C(F)(F)F)oc2c1 | 0.9* | 10.3 | 3.5 | -2.3 | 4.2*
CNCCOc1ccc(Cl)c(Cl)c1 | -0.6 | -2.7 | -1.0 | 5.3* | 0.1
O=C(NCc1ccco1)C1CCCN(S(=O)(=O)c2cccs2)C1 (stereo unspecified) | -0.4 | 2.1 | -1.5 | nt | -0.8
O=C(CSc1nc(-c2ccc(F)cc2)cc(C(F)(F)F)n1)NCCN1CCOCC1 | -1.4 | 0.1 | 0.0 | 1.7 | 0.2
Cc1cc(O)ccc1N=Cc1c(C(F)(F)F)[nH][nH]c1=O | -0.9 | -1.0 | -0.5 | 4.4* | -0.6
CCNS(=O)(=O)c1ccc(OC)c(C)c1 | -2.0 | 0.5 | -0.8 | -0.5 | 0.0
CC(=O)c1cccc(S(=O)(=O)NC2CCSc3ccccc32)c1 (stereo unspecified) | -0.6 | -0.4 | 2.1 | -1.3 | -0.3
CCOC(=O)c1[nH]c2c(c1C)C(=O)CC(c1ccco1)C2 (stereo unspecified) | -0.3 | -4.5 | -1.9 | -2.5 | 7.0*
Cc1c(C(=O)O)cnc2cc(-c3ccc(Cl)cc3)nn12 | 1.1* | 5.4 | 1.6 | 0.7 | 0.5
SMILES | ssDAF-12 act | hgDAF12 agonist | hcDAF-12 act | DAX1 inh-1 | DAX1 inh-2
CC(=Nc1cccc(O)c1)c1sc2ccccc2c1O | 1.5* | 7.9 | 3.5 | 2.9 | 2.1
CCOC(=O)CCc1c(C)nc(SCC(=O)O)c(C#N)c1C | -1.1 | -1.4 | -0.8 | 0.2 | -0.8
O=C(COC(=O)C1CC1)Nc1ccc(N=Nc2ccccc2)cc1 | 0.8 | 13.0* | 3.9 | 2.1 | 2.7
N#Cc1ccc2[nH]cc(CCO)c2c1 | -0.8 | 4.1 | -1.2 | 0.7 | -0.3
COc1cc(NC(=O)C/C(C)=N/NC(=O)c2ccccn2)c(OC)cc1Cl | 0.3 | 13.1* | 4.0 | 0.7 | 1.5
CCOC(=O)c1[nH]c2ccccc2c1NC(=O)NC(C)C | -0.3 | -0.1 | 3.8 | 2.9 | -0.2
CCc1ccc(Oc2c(Cl)cnn(-c3ccc(C)cc3)c2=O)cc1 | -1.8 | 0.5 | -0.1 | nt | nt
O=C(N/N=C/c1cccnc1)c1cc(Br)ccc1O | -0.8 | 12.4* | 2.2 | 0.2 | 0.9

Source: PubChem (The Scripps Research Institute Molecular Screening Center)
